Legend:
[1] = system: Vero E6 infected with SARS-CoV-2; assay: morphology score (similarity to uninfected cells); higher = more like uninfected cells; details: 24 h
[2] = system: Vero E6 infected with SARS-CoV-2; assay: SARS-CoV-2 infection rate relative to infected DMSO; higher = more infection, active = 60 or less; details: 24 h

SMILES	morphology score [1]	SARS-CoV-2 infection rate [2]
CCCCCCCCCCCCc1ccc(S(=O)(=O)Nc2nncs2)cc1 (10 µM)	0.158	93% (inactive)
CCc1ccc(/C=C2/SC(=S)NC2=O)cc1 (10 µM)	0.0397	92.5% (inactive)
NS(=O)(=O)c1nn2cc(-c3ccccc3)nc2s1 (10 µM)	0.289	97.5% (inactive)
CCn1c(-c2nonc2N)nc2cncc(C(=O)N3CC[C@H](N)C3)c21 (0.833333 µM)	0.488	87% (inactive)
Nc1nonc1/C(=N/O)Nc1ccc(F)c(Cl)c1 (10 µM)	0.043	112% (inactive)
COc1ccnc(C[S+]([O-])c2nc3cc(OC(F)F)ccc3[nH]2)c1OC (centres undefined) [pantoprazole] (10 µM)	-0.142	104% (inactive)
Cc1nc(Nc2ccc(F)cc2)nc(N2CCc3ccccc3C2C)c1C (centres undefined) [revaprazan] (10 µM)	0.59	42.5% (active)
O=C(Nc1cc(C(F)(F)F)cc(C(F)(F)F)c1)Nc1c(Br)cc(Br)cc1-c1nnn[nH]1 (10 µM)	0.192	104% (inactive)
CN(C)CCOc1cc(-c2cn[nH]c2)ccc1NC(=O)C1COc2ccccc2O1 (centres undefined) (0.833333 µM)	0.294	76.5% (inactive)
C/C(=C(\CCOP(=O)(O)O)SC(=O)c1ccccc1)N(C=O)Cc1cnc(C)nc1N [benfotiamine] (10 µM)	-0.0264	112% (inactive)
O=C(O)c1ccc(N2C(=O)/C(=C/c3ccc(-c4ccc([N+](=O)[O-])cc4)o3)C=C2c2ccccc2)cc1 (10 µM)	0.184	93% (inactive)
COP(=O)(OC)OC(c1ccc(Cl)cc1)P(=O)(OC)OC (centres undefined) [mifobate] (10 µM)	-0.0183	106% (inactive)
CCCCCCCCCCCCCC(=O)[O-].CCCCCCCCCCCCCC(=O)[O-].N[C@@H]1CCCC[C@H]1N.[Pt+2] [miriplatin] (10 µM)	0.0834	114% (inactive)
CC(C)n1nc(-c2cc3cc(O)ccc3[nH]2)c2c(N)ncnc21 (10 µM)	-0.0614	95.5% (inactive)
C[C@]12COC(=O)C[C@@H]1CC[C@@H]1[C@@H]2CC[C@@]2(C)[C@H]1CC[C@]2(C)O [Oxandrolone] (10 µM)	0.0356	112% (inactive)
CN1CCN(c2nc(C3=C(c4c[nH]c5ccccc45)C(=O)NC3=O)c3ccccc3n2)CC1 [sotrastaurin] (10 µM)	0.0619	119% (inactive)
O=C1CN=C(c2cccc(Br)c2)c2oc3ccccc3c2N1 (10 µM)	0.0252	95.5% (inactive)
CCCCCCCCCCCCCCCC(=O)O[C@@H]1[C@@H](O)[C@@H](O)[C@@H]([C@H](NC(=O)[C@@H]2C[C@@H](CCC)CN2C)[C@H](C)Cl)O[C@@H]1SC [clindamycin-palmitate] (10 µM)	0.0793	108% (inactive)
C[N+]1(C)[C@@H]2C[C@@H](OC(=O)C(O)(c3cccs3)c3cccs3)C[C@H]1[C@@H]1O[C@@H]12 [tiotropium] (10 µM)	0.0776	100% (inactive)

SMILES	morphology score [1]	SARS-CoV-2 infection rate [2]
CC[C@@H](c1ccc(F)c(F)c1)n1c(C(=O)OC)c(-c2ccno2)[nH]c1=S (10 µM)	-0.0397	93.5% (inactive)
O=S(=O)(O)NC1CCCCC1 [cyclamic-acid] (10 µM)	0.146	87.5% (inactive)
CC(=O)OCC(=O)[C@@]1(O)CC[C@H]2[C@@H]3CCC4=CC(=O)C=C[C@]4(C)[C@@]3(F)[C@@H](O)C[C@@]21C [isoflupredone-acetate] (10 µM)	0.155	98% (inactive)
O=C(Nc1cccc(Cl)c1)Nc1ncc(CCNc2ncnc3ccsc23)s1 (10 µM)	0.393	80% (inactive)
CCCCCCCCCCCCCCOc1ccc(C(=O)O)o1 (0.833333 µM)	0.208	96.5% (inactive)
NS(=O)(=O)c1cc2c(cc1Cl)NC(C(Cl)Cl)NS2(=O)=O (centres undefined) [trichlormethiazide] (10 µM)	0.0616	100% (inactive)
Cc1cc(N2CCCCC2)nc2ccccc12 (10 µM)	0.282	93% (inactive)
OC[C@@H](O)[C@H]1O[C@@H]2O[C@H](C(Cl)(Cl)Cl)O[C@@H]2[C@H]1O [chloralose] (10 µM)	0.162	103% (inactive)
C[C@@H](NC(=O)[C@@H](N)Cc1ccc(O)cc1)C(=O)NCC(=O)N(C)[C@@H](Cc1ccccc1)C(=O)N[C@H](CO)CC[S+](C)[O-] (some centres undefined) (10 µM)	0.111	112% (inactive)
CC[C@@]1(O)C(=O)OCc2c1cc1n(c2=O)Cc2cc3cc(O)ccc3nc2-1 [10-hydroxycamptothecin] (10 µM)	-0.13	103% (inactive)
CCCCCCCCCCCCC[N+](C)(C)Cc1ccccc1 [benzalkonium] (10 µM)	0.0369	105% (inactive)
Oc1noc2c1CCNC2 [gaboxadol] (10 µM)	0.0535	106% (inactive)
C=CCN1CCc2cc(O)c(O)cc2[C@H](c2ccccc2)C1 (10 µM)	-0.0101	95% (inactive)
COc1ccc2[nH]c([S+]([O-])Cc3ncc(C)c(OC)c3C)nc2c1 (centres undefined) [omeprazole-magnesium] (10 µM)	-0.138	116% (inactive)
O=C(O)Cc1ccc(OCc2ccccc2)c(Cl)c1 [benzofenac] (10 µM)	-0.114	106% (inactive)
CO/N=C(\C(=O)N[C@@H]1C(=O)N2C(C(=O)O)=CCS[C@H]12)c1csc(N)n1 [ceftizoxim] (10 µM)	-0.0509	102% (inactive)
O=C(O)C(=O)c1cn(Cc2ccccc2)c2ccc(-c3ccc(OC(F)(F)F)cc3)cc12 [tiplaxtinin] (10 µM)	0.0476	106% (inactive)
CC(C)[C@H]1C(=O)N[C@@H](CCCNC(=N)N)C(=O)NCC(=O)N[C@@H](CC(=O)O)C(=O)N[C@H](Cc2ccccc2)C(=O)N1C [cilengitide] (10 µM)	-0.377	109% (inactive)
C=C1/C(=C\C=C2/CCC[C@]3(C)[C@@H]([C@H](C)/C=C/[C@@H](O)C4CC4)CC[C@@H]23)C[C@@H](O)C[C@@H]1O [calcipotriol] (10 µM)	-0.273	103% (inactive)

SMILES	morphology score [1]	SARS-CoV-2 infection rate [2]
NC(=O)C(c1ccccc1)(c1ccccc1)[C@@H]1CCN(CCc2ccc3c(c2)CCO3)C1 [darifenacin] (10 µM)	-0.025	106% (inactive)
O=C(NC(=O)c1c(F)cccc1F)Nc1cc(Cl)c(OC(F)(F)C(F)C(F)(F)F)cc1Cl (centres undefined) [lufenuron] (10 µM)	-0.0435	111% (inactive)
Nc1ncnc2[nH]nc(Nc3ccc(F)cc3)c12 (0.833333 µM)	-0.00281	95.5% (inactive)
CSc1ccc([C@H]2CN3CCC[C@H]3c3ccccc32)cc1 (racemic) (10 µM)	0.328	86.5% (inactive)
CO[C@H](C(=O)[C@@H](O)[C@@H](C)O)[C@@H]1Cc2cc3cc(O[C@H]4C[C@@H](O[C@H]5C[C@@H](O)[C@H](O)[C@@H](C)O5)[C@@H](O)[C@@H](C)O4)c(C)c(O)c3c(O)c2C(=O)[C@H]1O[C@H]1C[C@@H](O[C@H]2C[C@@H](O[C@H]3C[C@](C)(O)[C@H](O)[C@@H](C)O3)[C@H](O)[C@@H](C)O2)[C@H](O)[C@@H](C)O1 [plicamycin] (10 µM)	-0.159	104% (inactive)
O=P1(NCCCl)OCCCN1CCCl (centres undefined) [ifosfamide] (10 µM)	0.188	97.5% (inactive)
CC(C)[C@H](N)C(=O)OCC(CO)OCn1cnc2c(=O)nc(N)[nH]c21 (mixture of isomers) [valganciclovir] (10 µM)	0.118	102% (inactive)
Fc1ccc(-n2cc(CCCCN3CCC4(CC3)OCc3ccccc34)c3ccccc32)cc1 [siramesine] (0.833333 µM)	0.0919	94.5% (inactive)
O=CN1CCC(C(=O)NCCN2CCC(=C3c4ccccc4C=Cc4ccccc43)CC2)CC1 (10 µM)	0.0149	100% (inactive)
Cc1cc(C)c(Nc2ccnc(Nc3ccc(C#N)cc3)n2)c(C)c1 [dapivirine] (0.833333 µM)	0.07	114% (inactive)
N[C@@H](Cc1cc(-c2ccc(Cl)cc2Cl)cc(CP(=O)(O)O)c1O)C(=O)O (10 µM)	-0.167	107% (inactive)
CC(C)(COP(=O)(O)OP(=O)(O)OC[C@H]1O[C@@H](n2cnc3c(N)ncnc32)[C@H](O)[C@@H]1OP(=O)(O)O)[C@@H](O)C(=O)NCCC(=O)NCCS [coenzyme-A] (10 µM)	0.0234	102% (inactive)
COc1ccc(F)c(F)c1C(=O)c1cnc(NC2CCN(S(C)(=O)=O)CC2)nc1N (10 µM)	-0.352	118% (inactive)
CC(C(=O)O)c1ccc(CC2CCCC2=O)cc1 (centres undefined) [loxoprofen] (10 µM)	-0.0253	108% (inactive)
C[C@]1(COc2ccc(N3CCC(Oc4ccc(OC(F)(F)F)cc4)CC3)cc2)Cn2cc([N+](=O)[O-])nc2O1 [delamanid] (10 µM)	-0.0971	110% (inactive)
C[C@@H]1CC(=O)c2c(ccc3c2C(=O)c2cccc(O)c2C3=O)C1 [ochromycinone] (10 µM)	-0.0461	105% (inactive)
c1ccc(N2CCN(Cc3nc4ccccc4[nH]3)CC2)nc1 (10 µM)	0.136	104% (inactive)
OCCOc1ccc(/C(=C(/CCCl)c2ccccc2)c2ccccc2)cc1 [ospemifene] (10 µM)	0.19	97.5% (inactive)
C[C@]12CCC(=O)C=C1CC[C@@H]1[C@@H]2[C@@H](O)C[C@@]2(C)[C@H]1CC[C@]2(O)C(=O)COP(=O)(O)O [hydrocortisone-phosphate] (10 µM)	-0.00553	98.5% (inactive)
